The list is not random: actives were taken first. Their share in the collection is about 4.5%.
HDAC3 inh – human HDAC3 inhibition; O15379; recombinant HDAC3, fluorogenic peptide/trypsin coupled, fluorescence; inhibition, % at 8.3 µM; 320,000 tested, 0.15% active; in the data active = inhibition above about 26%, passing the limit was not always enough
Target sequence (O15379 whole entry, looked up): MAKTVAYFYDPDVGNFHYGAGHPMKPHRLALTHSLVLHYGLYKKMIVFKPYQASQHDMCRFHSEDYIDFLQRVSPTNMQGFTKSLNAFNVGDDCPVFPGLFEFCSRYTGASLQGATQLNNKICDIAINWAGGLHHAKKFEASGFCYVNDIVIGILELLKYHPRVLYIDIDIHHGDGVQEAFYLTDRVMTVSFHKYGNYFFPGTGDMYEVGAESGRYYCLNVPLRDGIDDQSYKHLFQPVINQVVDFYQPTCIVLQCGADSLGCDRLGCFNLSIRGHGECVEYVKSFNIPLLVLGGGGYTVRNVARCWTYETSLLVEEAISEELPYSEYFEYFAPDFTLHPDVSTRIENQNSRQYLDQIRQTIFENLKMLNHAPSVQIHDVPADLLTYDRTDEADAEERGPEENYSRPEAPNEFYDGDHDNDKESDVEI
Rtt109 HAT inh – blocks Candida albicans Rtt109/Vps75 acetyltransferase activity; AID 540336; purified Rtt109/Vps75, ThioGlo CoA-SH fluorescence, 4 h; inhibition, % at 34.9 µM; 330,000 tested, 0.16% active;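 active = inhibition of at least 50% in every replicate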
Rce1 inhib – inhibitors of yeast Ras-converting enzyme; yeast membranes, quenched prenylated peptide cleavage fluorescence; calls only; 290,000 tested, 0.27% active;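 active = fall in fluorescence gain of 50% or more versus controls, with final raw signal at or below 3038400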
Target sequence (Q03530 whole entry, looked up): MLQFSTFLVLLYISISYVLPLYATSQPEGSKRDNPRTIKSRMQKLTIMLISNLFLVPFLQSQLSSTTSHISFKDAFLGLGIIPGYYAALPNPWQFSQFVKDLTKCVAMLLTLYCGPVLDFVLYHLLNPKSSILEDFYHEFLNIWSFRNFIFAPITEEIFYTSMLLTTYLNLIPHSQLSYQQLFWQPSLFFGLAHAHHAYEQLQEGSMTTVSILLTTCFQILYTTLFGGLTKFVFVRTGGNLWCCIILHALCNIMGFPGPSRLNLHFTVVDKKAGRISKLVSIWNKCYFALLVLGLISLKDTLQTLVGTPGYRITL
Efflux pump inh – blocks antifungal efflux pumps in multiplex yeast assay. S. cerevisiae Candida pump triplex, Nile Red efflux. inhibition, % at 10 µM. 330,000 tested, 0.44% active. AID 485275;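 active = plate passing quality check with inhibition over a set limit, or well fluorescence over plate mean plus 4 SD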;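 note: Nile Red retained in pooled yeast measured as flow cytometry median fluorescence; higher means more Nile Red kept so more efflux inhibition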
GRK2 aptamer HTS – inhibitors of human GRK2 displacing RNA aptamer; bead flow cytometry, FAM-aptamer displacement from GRK2; inhibition of aptamer binding, % at 10 µM; 330,000 tested, 0.59% active; AID 488847;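 active = inhibition of aptamer binding above 40%, roughly 3 SD of noise, on plates passing a quality check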;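 note: median bead fluorescence of bound FAM aptamer so fluorescent compounds give negative values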
ALR H2O2 inh – inhibitors of human sulfhydryl oxidase ALR | P55789 | purified ALR, DTT oxidation, H2O2 HRP-luminol luminescence | inhibition, % (test concentration not listed) | 290,000 tested, 3.8% active | AID 485317;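 active = mean replicate inhibition above about 79%, with every replicate also reaching it, limit read from the data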
Yeast cmpd fluor – counter-screen for efflux pump inhibitors: compound fluorescence; shares compounds with Efflux pump inh; S. cerevisiae AD/pABC3, flow cytometry; fluorescence ratio to DMSO, % at 10 µM; 1,700 tested, 4% active; AID 588517;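 active = fluorescence ratio to DMSO above its plate's cutoff, the plate mean ratio plus 5 SD, cut at about 210% in these data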;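 note: unstained yeast with no Nile Red so the signal is compound autofluorescence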
Mdr1 pump inh – inhibitors of Candida albicans Mdr1 efflux pump; inhibition, % at 10 µM; shares compounds with Efflux pump inh; 1,700 tested, 1% active; S. cerevisiae AD/CaMDR1, Nile Red efflux, flow cytometry; AID 588518; in the data active = inhibition above about 26%;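 note: higher means more Nile Red retained so more efflux inhibition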
CaCdr2 efflux inh – inhibitors of Candida albicans Cdr2 efflux pump | shares compounds with Efflux pump inh | S. cerevisiae AD/CaCDR2, Nile Red retention, flow cytometry | AID 588520 | Nile Red retention ratio vs DMSO, % at 10 µM | 1,700 tested, 4% active; in the data active = Nile Red retention ratio vs DMSO above about 190%;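 note: higher ratio means more blocking of Cdr2 efflux of the dye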
Cdr1 pump inh – Candida Cdr1 efflux pump inhibition; shares compounds with Efflux pump inh; S. cerevisiae AD/CaCDR1, Nile Red efflux, flow cytometry; inhibition, % at 10 µM; 1,700 tested, 1% active; AID 588522;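 active = inhibition above the screen-wide mean plus twice its standard deviation, cut at about 32% in these data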
Large screens that a line does not name were inactive (follow-up assays come after a bar, where shown).

CCC(Sc1nc2ccsc2c(=O)n1Cc1ccc(C(=O)O)cc1)C(=O)Nc1ccc(C)c(Cl)c1 (centres undefined)	Efflux pump inh 0.8 | Yeast cmpd fluor inactive | Mdr1 pump inh inactive | CaCdr2 efflux inh inactive | Cdr1 pump inh inactive
Cc1ccc(C(C)NC(=O)c2c(-c3ccccc3)noc2C)cc1C (centres undefined)	Efflux pump inh 5.7 | Yeast cmpd fluor inactive | Mdr1 pump inh inactive | CaCdr2 efflux inh inactive | Cdr1 pump inh inactive
COc1ccc(N/C=C/C(=O)c2ccc(Cl)cc2)cc1	Efflux pump inh 15 | Yeast cmpd fluor inactive | Mdr1 pump inh inactive | CaCdr2 efflux inh inactive | Cdr1 pump inh inactive
O=C1/C(=C\c2cc([N+](=O)[O-])ccc2O)SC(=S)N1Cc1ccc(Cl)cc1	Efflux pump inh 0.7 | Yeast cmpd fluor 507 | Mdr1 pump inh inactive | CaCdr2 efflux inh 232 | Cdr1 pump inh inactive
CC1C(=O)N2CCCc3cc(NC(=O)C(=O)NCCc4ccc(F)cc4)cc1c32 (centres undefined)	none
CCSc1ccccc1C(=O)NC1CCCCC1	none
CC1Cc2ccccc2N1C(=O)NC1CC(=O)N(c2ccc3c(c2)OCCO3)C1 (centres undefined)	none
NC1=NC[C@H](Cc2ccc(O)cc2)N1CCCCC1CCCCC1	ALR H2O2 inh 76 | Yeast cmpd fluor inactive | Mdr1 pump inh inactive | CaCdr2 efflux inh active | Cdr1 pump inh inactive
O=C(CN1C(=O)CCSc2ccccc21)Nc1ccc2c(c1)OCO2	none | Yeast cmpd fluor inactive | Mdr1 pump inh inactive | CaCdr2 efflux inh inactive | Cdr1 pump inh inactive
CC(C)CC(=O)Nc1ccc(Oc2ccc(NC(=O)CC(C)C)cc2)cc1	none
N#C/C(=C/c1ccncc1)c1nc2ccccc2s1	none | Yeast cmpd fluor inactive | Mdr1 pump inh inactive | CaCdr2 efflux inh inactive | Cdr1 pump inh inactive
COc1ccc(Nc2nnc(Cc3ccccc3)c(=O)[nH]2)c(OC)c1	Efflux pump inh 0.5 | Yeast cmpd fluor inactive | Mdr1 pump inh inactive | CaCdr2 efflux inh inactive | Cdr1 pump inh inactive
Cn1c(=O)c2c(SCC(=O)NCC3CCCO3)nc(-c3ccccc3Cl)nc2n(C)c1=O (centres undefined)	Efflux pump inh 0.8 | Yeast cmpd fluor inactive | Mdr1 pump inh inactive | CaCdr2 efflux inh inactive | Cdr1 pump inh inactive
O=C(COc1ccc(-c2ccccc2)cc1)NNC(=O)Nc1ccc(F)cc1F	Efflux pump inh 3.0 | Yeast cmpd fluor inactive | Mdr1 pump inh inactive | CaCdr2 efflux inh inactive | Cdr1 pump inh inactive
CSc1ccc(CN(C)CC(=O)Nc2cccc(Br)c2)cc1	Efflux pump inh 9.7 | Yeast cmpd fluor inactive | Mdr1 pump inh inactive | CaCdr2 efflux inh inactive | Cdr1 pump inh inactive
CN(C)Cc1c(O)ccc2c1O/C(=C\C=C\c1ccccc1)C2=O	Efflux pump inh 0.6 (no result: ALR H2O2 inh) | Yeast cmpd fluor inactive | Mdr1 pump inh inactive | CaCdr2 efflux inh inactive | Cdr1 pump inh inactive
O=C(O)CCCN1C(=O)/C(=C\c2ccc(-c3nc4ccccc4s3)o2)SC1=S	Efflux pump inh 1.1, ALR H2O2 inh 94 | Yeast cmpd fluor inactive | Mdr1 pump inh inactive | CaCdr2 efflux inh inactive | Cdr1 pump inh inactive
CCc1ccc(N2CC(C(=O)Nc3nc4ccc(S(C)(=O)=O)cc4s3)CC2=O)cc1 (centres undefined)	none
CCCN(C(=O)Cc1c(C(=O)O)n(C)c2ccccc12)c1cccc(C)c1	none (no result: Rtt109 HAT inh)
Cc1ccc(S(=O)(=O)c2ccc(Cl)cc2)cc1S(N)(=O)=O	none (no result: ALR H2O2 inh)
CCN(CC)c1ccc2cc(-c3nc(-c4ccc(OC)cc4)cs3)c(=O)oc2c1	Efflux pump inh 6.0 (no result: Rtt109 HAT inh, Rce1 inhib) | Yeast cmpd fluor 640.5 | Mdr1 pump inh inactive | CaCdr2 efflux inh 731.5 | Cdr1 pump inh inactive
CCN(CC)c1ccc(/C=C2\C(=O)c3ccc(C(=O)O)cc3C2=O)cc1	Efflux pump inh 5.8 (no result: Rce1 inhib, ALR H2O2 inh) | Yeast cmpd fluor 208 | Mdr1 pump inh inactive | CaCdr2 efflux inh 668 | Cdr1 pump inh inactive
Cc1cccc(N2CCN(C(=O)c3ccc(NS(=O)(=O)c4c(C)noc4C)cc3)CC2)c1C	Efflux pump inh 0.5 | Yeast cmpd fluor inactive | Mdr1 pump inh inactive | CaCdr2 efflux inh inactive | Cdr1 pump inh inactive
COc1ccc(N2CCN(Cc3nc4c(c(=O)[nH]c(=O)n4C)n3CCCc3ccccc3)CC2)cc1	Efflux pump inh 14 | Yeast cmpd fluor inactive | Mdr1 pump inh inactive | CaCdr2 efflux inh inactive | Cdr1 pump inh inactive
O=C(Nc1nnc(-c2cccs2)s1)c1cccc(F)c1	none (no result: ALR H2O2 inh)
O=C(CSc1nnc(Cc2cccs2)n1Cc1ccco1)Nc1cccc(Cl)c1	none | Yeast cmpd fluor inactive | Mdr1 pump inh inactive | CaCdr2 efflux inh inactive | Cdr1 pump inh inactive
O=[N+]([O-])c1ccc(-c2nc3ccc([N+](=O)[O-])cc3[nH]2)cc1	none
CN(Cc1ccccc1)C(=O)COC(=O)CCN1C(=O)C2CC=CCC2C1=O (centres undefined)	none (no result: Rce1 inhib)
O=C(O)C(c1ccccc1)N1C(=O)/C(=C\c2ccc(O)c(O)c2)SC1=S (centres undefined)	Efflux pump inh 2.0, ALR H2O2 inh 99.0 | Yeast cmpd fluor inactive | Mdr1 pump inh inactive | CaCdr2 efflux inh inactive | Cdr1 pump inh inactive
CC(NS(=O)(=O)c1cc(C(F)(F)F)ccc1Cl)C(=O)N(C)C1CCN(C)CC1 (centres undefined)	none (no result: Rce1 inhib)
Oc1c(Br)cc(Br)cc1/C=N/c1nc2c(s1)CCCC2	Efflux pump inh 0.4 | Yeast cmpd fluor inactive | Mdr1 pump inh inactive | CaCdr2 efflux inh inactive | Cdr1 pump inh inactive
CC(C)n1ncc2c(C(=O)N3CCN(Cc4ccc(Br)s4)CC3)cc(C3CC3)nc21	none (no result: Rce1 inhib)
COc1ccccc1CNC(=O)COc1ccccc1C	none
O=C(CSc1nnc(Cc2cccs2)n1Cc1ccco1)Nc1cc(Cl)cc(Cl)c1	none | Yeast cmpd fluor inactive | Mdr1 pump inh inactive | CaCdr2 efflux inh inactive | Cdr1 pump inh inactive
COc1ccc2nccc(/C=C/c3ccnc4ccc(OC)cc34)c2c1	Efflux pump inh 0.7 (no result: Rtt109 HAT inh, GRK2 aptamer HTS) | Yeast cmpd fluor inactive | Mdr1 pump inh inactive | CaCdr2 efflux inh inactive | Cdr1 pump inh inactive
O=S(=O)(NC1CCCC1)c1ccc(S(=O)(=O)N2CCN(c3ccccc3)CC2)cc1	Efflux pump inh 2.0 | Yeast cmpd fluor inactive | Mdr1 pump inh inactive | CaCdr2 efflux inh inactive | Cdr1 pump inh inactive
COc1ccc(C(=O)N[C@H](C(=O)NC2CCCCC2)C(C)C)cc1	none (no result: Rce1 inhib)
C/C=C(/C(=C/C)c1ccc(O)cc1)c1ccc(O)cc1	none (no result: ALR H2O2 inh)
CC(C)c1ccc(O)c(NC(=S)NC(=O)c2ccc3c(c2)OCO3)c1	ALR H2O2 inh inconclusive
O=C1N[C@@H](Cc2ccccc2)C(=O)N2[C@H]1C[C@]1([C@]34C[C@H]5C(=O)N[C@@H](Cc6ccccc6)C(=O)N5[C@H]3N(S(=O)(=O)c3ccccc3)c3ccccc34)c3ccccc3N(S(=O)(=O)c3ccccc3)[C@H]21	Efflux pump inh 0.8 | Yeast cmpd fluor inactive | Mdr1 pump inh inactive | CaCdr2 efflux inh inactive | Cdr1 pump inh inactive
CS(=O)(=O)c1cccc(C(=O)OCC(=O)Nc2ccc3c(c2)OCO3)c1	none (no result: Rce1 inhib)
Cc1ccc(S(=O)(=O)c2ccc(Cl)cc2)cc1S(=O)(=O)N(C)CC(=O)O	Efflux pump inh 15 | Yeast cmpd fluor inactive | Mdr1 pump inh inactive | CaCdr2 efflux inh inactive | Cdr1 pump inh inactive
